In PubChem BioAssay AID1159580 (chemical genetic matrix, 2015):
Where “and” joins values, the source holds several entries; their conditions need not be identical. Equal entries are not always repeated. In all, about 5,500 compounds went through this assay and about 2,000 (36%) were called active. Not shown: some 18% with an inconclusive outcome. No stated cut-off is given here; in the data, active means normalized growth mostly below about 0.91 (no sharp cut-off); inconclusive means no clear call, values can overlap the other calls; inactive means mostly above about 0.92. The list shows a part of the results.

Test: chemical genetic growth profiling, strain panel (AID 1159580);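 further: tested at 20 µM; growth read once vehicle control cultures reached saturation at 30 °C; 1 = growth at the plate median or of vehicle wells; lower values mean less growth of the strain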
Settings: S. cerevisiae deletion strains, growth OD

Measured: normalized growth

CC(C)Nc1nc(Cl)nc(NC(C)C)n1
inactive: locus YAL013W, strain DEP1, active compounds read low 1.01 | locus YAL021C, strain ccr4, active compounds read low 1 | locus YAL026C, strain drs2, active compounds read low 0.996 | locus YAL030W, strain snc1, active compounds read low 0.998 | locus YBL061C, strain skt5, active compounds read low 0.996 | locus YBR009C, strain hhf1, active compounds read low 1 | locus YBR021W, strain FUR4, active compounds read low 1.01 | locus YBR023C, strain chs3, active compounds read low 0.992 | locus YBR171W, strain sec66, active compounds read low 0.995 | locus YBR229C, strain ROT2, active compounds read low 0.993 | locus YBR231C, strain swc5, active compounds read low 0.996 | locus YBR279W, strain paf1, active compounds read low 0.994 | locus YCL011C, strain gbp2, active compounds read low 0.992 | locus YCL016C, strain dcc1, active compounds read low 1 | locus YCL029C, strain bik1, active compounds read low 1.01 | locus YCL061C, strain MRC1, active compounds read low 0.987 | locus YCL069W, strain vba3, active compounds read low 1.01 | locus YCR088W, strain abp1, active compounds read low 0.992 | locus YDL005C, strain med2, active compounds read low 0.998 | locus YDL035C, strain GPR1, active compounds read low 1.01 | locus YDL040C, strain nat1, active compounds read low 0.999 | locus YDL074C, strain BRE1, active compounds read low 1.01 | locus YDL101C, strain DUN1, active compounds read low 1.01 | locus YDL134C, strain PPH21, active compounds read low 1.01 | locus YDL185W, strain tfp1, active compounds read low 1.01 | locus YDL192W, strain arf1, active compounds read low 1 | locus YDR001C, strain nth1, active compounds read low 1 | locus YDR069C, strain doa4, active compounds read low 1.01 | locus YDR101C, strain arx1, active compounds read low 0.996 | locus YDR137W, strain rgp1, active compounds read low 0.953 | locus YDR150W, strain NUM1, active compounds read low 1 | locus YDR159W, strain sac3, active compounds read low 1.03 | locus YDR162C, strain NBP2, active compounds read low 1.01 | locus YDR195W, strain ref2 0.969 | locus YDR297W, strain sur2, active compounds read low 1 | locus YDR318W, strain mcm21, active compounds read low 1.02 | locus YDR334W, strain swr1, active compounds read low 0.995 | locus YDR335W, strain msn5, active compounds read low 1 | locus YDR388W, active compounds read low 1.01 | locus YDR392W, strain spt3, active compounds read low 0.996 | locus YDR502C, strain sam2, active compounds read low 1.01 | locus YEL003W, strain gim4, active compounds read low 1 | locus YEL037C, strain rad23, active compounds read low 1.01 | locus YEL061C, strain CIN8 (second series), active compounds read low 1 | locus YEL061C, strain CIN8, active compounds read low 1.01 | locus YER015W, strain faa2, active compounds read low 1 | locus YER016W, strain bim1, active compounds read low 1 | locus YER110C, active compounds read low 1.01 | locus YER111C, strain swi4, active compounds read low 0.994 | locus YER155C, strain BEM2 (second series), active compounds read low 0.992 | locus YER155C, strain BEM2, active compounds read low 1.01 | locus YER167W, strain BCK2, active compounds read low 1.01 | locus YFR010W, strain ubp6, active compounds read low 1.01 | locus YGL078C, strain dbp3, active compounds read low 1.02 | locus YGL086W, strain mad1, active compounds read low 1.01 | locus YGL167C, strain pmr1, active compounds read low 0.998 | locus YGL173C, strain kem1, active compounds read low 0.996 | locus YGL227W, strain vid30, active compounds read low 0.988 | locus YGL240W, strain doc1, active compounds read low 0.99 | locus YGL248W, strain PDE1, active compounds read low 1.01 | locus YGL253W, strain hxk2, active compounds read low 0.999 | locus YGR078C, strain PAC10, active compounds read low 0.997 | locus YGR135W, strain pre9, active compounds read low 0.997 | locus YGR229C, strain SMI1, active compounds read low 1 | locus YGR252W, strain gcn5, active compounds read low 0.983 | locus YHR013C, strain ard1, active compounds read low 1 | locus YHR027C, strain rpn1, active compounds read low 0.994 | locus YHR030C, strain SLT2, active compounds read low 0.979 | locus YHR079C, strain IRE1 (second series), active compounds read low 1.02 | locus YHR079C, strain IRE1, active compounds read low 0.978 | locus YHR094C, strain hxt1, active compounds read low 1.01 | locus YHR129C, strain ARP1, active compounds read low 1.01 | locus YHR142W, strain chs7, active compounds read low 0.995 | locus YHR200W, strain rpn10, active compounds read low 1.01 | locus YIL066C, strain RNR3, active compounds read low 1.02 | locus YIL073C, strain SPO22, active compounds read low 1.07 | locus YIL125W, strain kgd1, active compounds read low 1 | locus YIR030C, strain dcg1, active compounds read low 1.02 | locus YJL092W, strain hpr5, active compounds read low 0.995 | locus YJL095W, strain BCK1 (second series), active compounds read low 1 | locus YJL095W, strain BCK1, active compounds read low 0.987 and 0.984 | locus YJL115W, strain asf1, active compounds read low 0.986 | locus YJL129C, strain trk1, active compounds read low 0.997 | locus YJL134W, strain LCB3, active compounds read low 0.993 | locus YJL154C, strain vps35, active compounds read low 1 | locus YJL164C, strain tpk1, active compounds read low 1.01 | locus YJL166W, strain qcr8, active compounds read low 1 | locus YJL168C, strain set2, active compounds read low 1.01 | locus YJL187C, strain SWE1 (second series), active compounds read low 1.01 | locus YJL187C, strain SWE1, active compounds read low 1.01 | locus YJR043C, strain POL32, active compounds read low 1.01 | locus YJR066W, strain TOR1, active compounds read low 0.928
